HCMV antiviral: inhibitors of human cytomegalovirus; HFF cells, HCMV-luciferase reporter, 72 h; active compounds read low; activity change, negative = inhibition, % at 57.5 µM; 410,000 tested, 4.5% active; in the data active means activity change below about -60%; inconclusive means no clear call, values can overlap the other calls; inactive means above about -39%
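HFF cells seeded 16 h at 37C, treated with compounds, infected with luciferase-reporter HCMV at MOI 1 PFU/cell; luciferase read at 72 h post infection, normalized to buffer-only and Salinomycin controls.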
HCV inhibitor: HCV inhibition | Huh7.5.1 HCVcc-Cre infection, luciferase reporter, 44 h | 340,000 tested, 3.4% active | Potency, µM (highest dose often 41.8 µM), without a hit: top-dose activity change, negative = inhibition, usual class: inhibitors; further: potency means the concentration at half of the fitted maximal effect
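Cells (1,000/well) were plated 4 h before compound, then infected with HCVcc-Cre virus (~0.5 moi). After 44 h further culture, infection was read as luciferase luminescence following a 15 min substrate incubation at room temperature.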
Pf growth 48h: P. falciparum growth inhibition at 48 hours (one generation). P. falciparum luciferase growth in erythrocytes, 48 h. Potency, µM (doses to about 28.7 µM), for the others: top-dose activity change, negative = inhibition, usual class: inhibitors. 310,000 tested, 5.9% active; further: potency means the concentration at half of the fitted maximal effect
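Compounds are pin-transferred into medium, infected erythrocytes (2% hematocrit, 0.1% parasitemia final) are added, and plates sit one parasite generation at 37 C in 5% CO2. Detection reagent is then added and luminescence measured.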
Pf growth 96h: P. falciparum growth inhibition at 96 hour, primary screen for plastid delayed-death inhibitors | P. falciparum luciferase reporter growth, 96 h | Potency, µM (titrated, usually from 28.7 µM), without a hit: top-dose activity change, negative = inhibition, actives largely listed as inhibitors | 320,000 tested, 6.9% active | AID 504834; further: potency means the concentration at half of the fitted maximal effect
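96 h incubation, 37 C, 5% CO2, of luciferase-reporter P. falciparum-infected RBCs (2% hematocrit, 0.05% parasitemia final) with test compounds; endpoint luminescence.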
Active calls of the source: *; i = inactive; u = inconclusive; x = no result shown; ! = not active in a repeat; [ ] = dose if it differs, or a comment. The list is not random: actives were taken first. Their share in the collection is about 13%. Unless noted, the call rests on the fitted dose curve; in most records, active means well fitted inhibition curve with a large enough effect; inconclusive means small, poorly fitted or top-dose-only effect, or another doubt; inactive means no such curve, though single readings can be large or run the other way. On the % scale 0 is the no-effect control and ±100 the full control effect.

SMILES | HCMV antiviral | HCV inhibitor | Pf growth 48h | Pf growth 96h
Cc1c(N=Nc2c(O)[nH]c(=S)[nH]c2=O)c(=O)n(-c2ccccc2)n1C | -13.6 | 0.8% | -15.7% | u
Cc1ccnc2nc(NC(=O)c3ccccc3Cl)nn12 | -7.4 | x | x | x
Cc1cc(C)c(NC(=O)C(C)n2c(=O)cc(-c3ccccc3)c3c(C)nn(C)c32)c(C)c1 (configuration not stated) | 13.2 | x | x | x
CCOC(=O)c1c(NC(=O)C(C)N2CCN(C(=O)c3ccco3)CC2)sc2c1CCCC2 (configuration not stated) | -39.4 | 10µM* | x | u
COc1ccccc1C(=O)NCC(=O)N/N=C/c1cc(Br)ccc1OCc1ccccc1 | u | 10µM* | -8.5% | 112.0%
N#CCC(=O)N/N=C/c1cc(Br)ccc1OCc1cccc2ccccc12 | 32.3 | u | 13.1µM* | u
Cc1cc(C)nc(SCC(=O)NC2=NN=C(c3ccc(Br)cc3)CS2)n1 | -91.7* | u | u | u
COCCNC(=O)C1CCCN(C(=O)c2ccc3sccc3c2)CC1 (configuration not stated) | 7.3 | x | x | x
CC(=O)c1ccc(OCC(O)Cn2nnc3ccccc32)cc1 (configuration not stated) | 27.0 | -7.5% | 7.38µM* | 32.0%
NC(=O)c1cc(S(=O)(=O)N2CCN(c3cccc(C(F)(F)F)c3)CC2)cs1 | 9.3 | x | x | x
COc1ccc2c(c1)c1nc3ccccc3nc1n2Cc1ccc(OC(C)C)c(OC)c1 | 23.3 | 26.1% | 11.7µM* | u
COc1ccc(-c2nc3ccccc3s2)cc1NC(=O)COc1cccc(C)c1 | 83.7 | x | x | x
Cc1cc[n+](Cc2ccc([N+](=O)[O-])cc2)cc1 | 52.0 | -27.2% | u | 2.3%
COC(=O)C1=C(c2ccc3ccccc3c2)C[C@@H]2CC[C@H]1N2C(=O)N1CCC(C)CC1 | x | u | 9.28µM* | u
Cc1ccc(NC(=O)Cc2nc(CN(C)CC(=O)Nc3ccc(C)cc3)cs2)cc1 | -5.4 | u | 13.1µM* | u
O=C(CCl)Nc1cc(S(=O)(=O)N2CCCCCC2)ccc1Cl | -64.1* | 35.5µM* | -12.5% | u
CC(C)n1ncc2c(C(=O)N3CCN(Cc4ccc(Cl)s4)CC3)cc(C3CC3)nc21 | -12.6 | u | 13.1µM* | u
O=Cc1coc([B-](F)(F)F)c1 | 35.0 | x | x | x
CC(=O)c1ccc(N2CCN(C(=O)NCc3noc4ccc(C)cc34)CC2)cc1 | -1.8 | x | x | x
Cc1cc(C)c(S(=O)(=O)N2CCCc3ccccc32)c(C)c1 | -21.6 | -7.5% | 13.1µM* | u
CCN1CCN(c2cc(C)c3cc(NC(=O)c4cc(OC)c(OC)c(OC)c4)ccc3n2)CC1 | -7.0 | x | x | x
C=CCn1c(SCC(=O)c2[nH]c(C)c(C(=O)OC)c2C)nc2scc(-c3ccc(OC)c(OC)c3)c2c1=O | 12.0 | u | u | 2.94µM*
COc1ccc(C)cc1N1C(=N)/C(=C2/Nc3ccccc3S2)C(c2ccccc2)C1=O (configuration not stated) | 113.8 | 13.3% | 13.1µM* | -104.0%
CCOc1cccc(C2c3[nH]c4ccccc4c3CCN2C(=O)CSc2ccccc2)c1 (configuration not stated) | -4.0 | x | x | x
Cc1ccc(C)c(N2CCN(S(=O)(=O)c3c(C(=O)N4CCC(C)CC4)c(C)n(C)c3C)CC2)c1 | -24.9 | x | x | x
SMILES | HCMV antiviral | HCV inhibitor | Pf growth 48h | Pf growth 96h
COc1ccc(COc2ccccc2C(=O)NCc2ccccc2)cc1F | -69.2* | 10µM* | -3.0% | 0.0%
COc1cccc(NC(=O)Nc2nnc(N3C(C)CCCC3C)s2)c1 (configuration not stated) | -37.0 | 2.5% | 13.1µM* | u
CC(C)(C)CC(=O)Nc1cc(S(=O)(=O)N2CCCCCC2)ccc1Cl | -27.3 | u | -1.3% | -13.5%
O=C(CCl)Nc1c[nH]c(=O)[nH]c1=O | -64.1* | u | 1.65µM* | 8.4%
COc1cc(NC(=O)Nc2cccc([N+](=O)[O-])c2)cc(OC)c1 | -34.2 | -8.0% | u | -19.7%
COc1cccc2c1C(=O)c1c(O)c3c(c(O)c1C2=O)C[C@@](O)(C(=O)CO)C[C@@H]3O[C@H]1C[C@H](N)[C@H](OC2CCCCO2)[C@H](C)O1 (some centres not stated) | x | x | 3.79µM* | 4.26µM*
CCSC(SCC)[C@H](O)[C@@H](O)[C@H](O)[C@H](O)CO | -64.6* | 0.1%[8.37 µM] | 10.4% | 7.5%
COc1ccc(N=c2scc(-c3ccc(OC)cc3)n2CCO)cc1 | -74.0* | 6.31µM* | 16.3% | 14.9%
Cc1ccccc1-c1cc2nccc(-c3cc(Cl)ccc3O)n2n1 | 15.7 | x | x | x
COc1ccc2nc(C)cc(SCC(=O)N/N=C/c3ccccc3)c2c1 | -60.1* | -1.9% | -21.1% | 4.15µM*
CC(=O)c1cccc(NC2=NCC(C)S2)c1 (configuration not stated) | 23.9 | 20.5% | x | 13.1µM*
COc1ccc(-c2nc(NC(=O)c3n[nH]c(=O)c4ccccc34)sc2C)cc1 | -60.4* | u | 6.9% | -27.7%
COc1ccc(C(=O)ON=C2C=C(C)C(=O)C(C)=C2)cc1 | -76.1* | 13.7% | 9.4% | u
O=C(c1cc([N+](=O)[O-])ccc1Cl)N1c2ccccc2Sc2ccccc21 | u | -23.4% | 7.38µM* | 2.08µM*
C=CC[C@@H](CC(=O)N(CCO)Cc1ccccc1)C(=O)N[C@H](COC(=O)[C@@H](CC=C)Cc1ccc(F)cc1)c1ccccc1 | 24.2 | 11.2µM* | x | x
CCOC(=O)c1ccc(NC(=O)c2ccccc2[N+](=O)[O-])cc1 | 22.0 | u | 46.4% | 8.7%
O=C(O)c1ccc(NC(=O)N2C[C@H]3C[C@@H](C2)c2cccc(=O)n2C3)cc1 | -9.5 | 10.2% | 2.9% | u
Cc1cc(Oc2cnn(C(C)(C)C)c(=O)c2Cl)cc(C(C)C)c1 | -11.6 | 23.1% | 11.7µM* | 8.28µM*
c1ccc(C[n+]2ccccc2)cc1 | -16.8 | u | u | u
COc1cn(CC(=O)Nc2cccc(C)c2)c(CN2CCCCC2)cc1=O | 62.0 | x | x | x
Cc1ccccc1NC(=O)Nc1cc(-c2ccccc2)nn1C | 35.8 | -15.4% | 42.4% | 68.3%
COc1ccccc1C(=O)Nc1nc2cc3c(cc2s1)OCCO3 | x | u | 113.0% | 168.3%
CC(c1ccco1)N(C(=O)c1cc(Cl)cc(Cl)c1)c1ccccn1 (configuration not stated) | -62.1* | -24.9% | -25.3% | u
COc1ccc(CNC(=S)N2CCN(S(=O)(=O)c3cccc(F)c3)CC2)cc1 | u | 18.1% | u | 3.29µM*
COCCCn1c(-c2ccc(S(=O)(=O)N3CCOCC3)cc2)csc1=Nc1ccccc1 | -88.0*! | u | x | u
SMILES | HCMV antiviral | HCV inhibitor | Pf growth 48h | Pf growth 96h
COc1cccc(CN(C)CC(=O)Nc2cc(S(=O)(=O)N3CCCC3)ccc2Cl)c1OC | -33.4 | 2.82µM* | 11.7µM* | u
CCSc1ncc(Cl)c(C(=O)N2CCN(c3ccccc3OC)CC2)n1 | 4.9 | x | x | x
Cc1sc(NC(=O)Cn2[nH]c(=O)c3ccccc3c2=O)nc1-c1ccccc1 | -19.8 | u | u | 11.7µM*
FC(F)(F)c1cccc(N2Cc3ccccc3C2)c1 | -1.0 | 3.9% | 13.1µM* | 45.8%
N=c1sc2c(n1Cc1ccccc1)CCCC2 | -35.3 | 1.3% | -15.4% | 65.1%
Cc1noc(C)c1S(=O)(=O)NCCN1CCN(c2ccccc2)CC1 | 4.8 | 16.5% | 8.4% | 11.7µM*

Screening data from PubChem.
